According to PubChem BioAssay (EPA / NIEHS):
The source made the active and inactive calls. The calls were made as follows: active = hit-call score of the fitted dose curve at least 0.9, where 1 is the maximum; inconclusive = response in the unintended direction; inactive = score below 0.9.

test: CPHEA_Stoker_NIS_Cytotoxicity: Cytotoxicity Assessment for CPHEA's Radioactive Iodide Uptake (RAIU) Assay for Sodium/Iodide Symporter (NIS) Inhibition, Stoker and Laws Labs (AID 2283897);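 as to AC50: active means loss of ATP signal versus DMSO meaning cytotoxicity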
How it was run: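 hNIS-HEK293T-EPA human kidney cells were exposed for 2 hours at room temperature to test chemicals (0.001–100uM, 0.5% final DMSO) in HEPES-buffered HBSS, pH 7.4. Viability was read as ATP content by luciferase bioluminescence, loss of signal versus DMSO.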

**Q.** With `CCCCCCc1ccc(N)cc1` as the compound, how does the outcome read?
**A.** Its outcome is “inactive”.

**Q.** Which outcome does the source give for `O=C(O)C(=O)O` here?
**A.** Its outcome is “inactive”.

**Q.** For `CCCCC(CC)C(=O)O` (stereo not drawn), which outcome is on record?
**A.** The outcome was “inactive”.

**Q.** Which outcome does the source give for `Cc1cc(Cc2cc(C)cc(C(C)(C)C)c2O)c(O)c(C(C)(C)C)c1` here?
**A.** Its outcome is “inactive”.

**Q.** With `CCCCCCCCCCCC` as the compound, how does the outcome read?
**A.** Its outcome is “inactive”.

**Q.** For `O=C1OC2(c3ccccc31)c1cc(I)c(O)c(I)c1Oc1c2cc(I)c(O)c1I`, which outcome is on record?
**A.** The outcome was “inactive”.

**Q.** For `NC(=NCCCCCCN=C(N)/N=C(\N)Nc1ccc(Cl)cc1)/N=C(\N)Nc1ccc(Cl)cc1`, which AC50 is on record?
**A.** The AC50 was 87 µM (active).

**Q.** With `Cc1[nH]nc2c1N=C(c1ccccc1Cl)c1cc([N+](=O)[O-])ccc1N2` as the compound, how does the outcome read?
**A.** Its outcome is “inactive”.

**Q.** Which outcome does the source give for `O=C(CCCN1CCC(O)(c2ccc(Cl)cc2)CC1)c1ccc(F)cc1` here?
**A.** The outcome was “inactive”.

**Q.** Which outcome does the source give for `Cc1cc(C(C)(C)C)c(O)c(C(C)(C)C)c1` here?
**A.** The outcome was “inactive”.

**Q.** Which outcome does the source give for `NCCN` here?
**A.** Its outcome is “inactive”.

**Q.** Which outcome does the source give for `CCCCc1oc2ccccc2c1C(=O)c1cc(I)c(OCCN(CC)CC)c(I)c1` here?
**A.** The outcome was “inactive”.

**Q.** With `CC(C)c1c(C(=O)Nc2ccccc2)c(-c2ccccc2)c(-c2ccc(F)cc2)n1CC[C@@H](O)C[C@@H](O)CC(=O)O` as the compound, how does the outcome read?
**A.** Its outcome is “inactive”.
